Results: the supplement of paper PMC12669032
Several values for one entry are separate records, joined by “and”; a condition that tells them apart may be missing. Equal values may be shown once.

Experiments:
Test in all cases: growth AUC relative to DMSO control (median of replicates) (fraction); higher = more growth (less inhibition), active = hit call of the paper
Details in all cases: 20 µM; 24 h;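 active = AUC reduced over 20% with Padj below 0.05 in at least 2 of 3 replicates; inactive = otherwise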
[1] = system: Coprococcus comes
Procedure, shortened: (§1)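 In round-bottom 96-well plates sealed with pierced gas-permeable seals, gut bacterial monocultures in mGAM were grown anaerobically at 37 °C from OD600 0.05 with 20 µM compound (1% DMSO). OD600 readings were taken hourly for 24 h, and the minimum OD was set to 0. Area under the growth curve was then normalised to the plate median of solvent-only wells, or to row and column medians on the industrial chemical plate. The value given is the median of three biological replicates grown on separate days.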

[2] = system: Escherichia coli ED1a
Procedure, shortened: as §1

[3] = system: Escherichia coli IAI1
Procedure, shortened: as §1

[4] = system: Eubacterium rectale
Procedure, shortened: as §1

[5] = system: Fusobacterium nucleatum subsp. animalis
Procedure, shortened: as §1

[6] = system: Lactobacillus gasseri
Procedure, shortened: as §1

[7] = system: Lactobacillus paracasei
Procedure, shortened: as §1

[8] = system: Odoribacter splanchnicus
Procedure, shortened: as §1

[9] = system: Parabacteroides distasonis
Procedure, shortened: as §1

[10] = system: Parabacteroides merdae
Procedure, shortened: as §1

[11] = system: Roseburia intestinalis
Procedure, shortened: as §1

[12] = system: Streptococcus salivarius
Procedure, shortened: as §1

Measured: growth AUC

CC(=O)O.CCCCCCCCCCCCN=C(N)N
inactive: [1] 1.02 | [2] 1.02 | [3] 1.02 | [4] 1.04 | [5] 1.04 | [6] 0.794 | [7] 1.02 | [8] 1.02 | [9] 0.933 | [10] 0.996 | [11] 0.805 | [12] 1.03

CC1(C)[C@H](C(=O)O[C@H](C#N)c2cccc(Oc3ccccc3)c2)[C@@H]1/C=C\C(=O)OC(C(F)(F)F)C(F)(F)F
inactive: [1] 1.03 | [2] 1.01 | [3] 1.1 | [4] 0.984 | [5] 0.986 | [6] 1.12 | [7] 0.984 | [8] 1.03 | [9] 0.994 | [10] 1.01 | [11] 0.962 | [12] 1.07

CCCOc1nn(C(=O)[N-]S(=O)(=O)c2ccccc2C(=O)OC)c(=O)n1C.[Na+]
inactive: [1] 0.988 | [2] 0.994 | [3] 1.02 | [4] 1.08 | [5] 1.12 | [6] 0.968 | [7] 0.977 | [8] 1.1 | [9] 1.02 | [10] 0.999 | [11] 0.992 | [12] 0.981

COCc1c(F)c(F)c(COC(=O)[C@@H]2[C@@H](C=C(Cl)Cl)C2(C)C)c(F)c1F
inactive: [1] 0.981 | [2] 1.03 | [3] 1.02 | [4] 1.09 | [5] 1.09 | [6] 1.03 | [7] 1.04 | [8] 1.03 | [9] 1 | [10] 1.01 | [11] 0.979 | [12] 0.986

CO/C=C(/C(=O)OC)c1ccccc1COc1cccc(C(F)(F)F)n1
active: [9] 0.558
inactive: [1] 0.993 | [2] 0.989 | [3] 0.997 | [4] 0.937 | [5] 0.948 | [6] 0.975 | [7] 1.02 | [8] 0.964 | [10] 0.924 | [11] 0.989 | [12] 0.999

CNC(=O)O/N=C/C(C)(C)SC
inactive: [1] 1.01 | [2] 1.01 | [3] 1.03 | [4] 0.966 | [5] 0.939 | [6] 1.12 | [7] 0.99 | [8] 1 | [9] 1.03 | [10] 0.961 | [11] 1.03 | [12] 1.06

CC#Cc1cc(C)nc(Nc2ccccc2)n1
inactive: [1] 1.01 | [2] 0.986 | [3] 0.973 | [4] 1.03 | [5] 1.1 | [6] 0.844 | [7] 0.983 | [8] 1.06 | [9] 0.945 | [10] 0.991 | [11] 1.01 | [12] 1.01

CC(C)=CC1C(C(=O)OCc2coc(Cc3ccccc3)c2)C1(C)C (stereo not drawn)
inactive: [1] 1.01 | [2] 0.996 | [3] 1.01 | [4] 0.917 | [5] 0.878 | [6] 1.06 | [7] 1.12 | [8] 0.98 | [9] 1.01 | [10] 0.944 | [11] 0.921 | [12] 0.99

Clc1ccc(C2(Cn3cncn3)CC(Br)CO2)c(Cl)c1 (stereo not drawn)
inactive: [1] 0.997 | [2] 0.989 | [3] 1 | [4] 0.806 | [5] 0.914 | [6] 0.891 | [7] 0.987 | [8] 0.961 | [9] 0.952 | [10] 0.924 | [11] 0.99 | [12] 0.988

CC(Oc1ccc(Cl)cc1Cl)C(=O)O (stereo not drawn)
inactive: [1] 1.02 | [2] 0.978 | [3] 0.966 | [4] 1.04 | [5] 0.97 | [6] 0.927 | [7] 0.989 | [8] 0.965 | [9] 0.857 | [10] 0.973 | [11] 0.978 | [12] 0.981

CNC(=O)O/N=C(\C)C(C)S(C)(=O)=O (stereo not drawn)
inactive: [1] 1.02 | [2] 0.961 | [3] 0.979 | [4] 1.03 | [5] 0.972 | [6] 0.905 | [7] 0.894 | [8] 1.11 | [9] 0.955 | [10] 0.956 | [11] 0.95 | [12] 0.972

O=S1OC[C@@H]2[C@H](CO1)[C@]1(Cl)C(Cl)=C(Cl)[C@@]2(Cl)C1(Cl)Cl (stereo partly drawn)
inactive: [1] 0.959 and 0.955 | [2] 0.995 and 0.982 | [3] 0.985 and 1.03 | [4] 1.07 and 0.951 | [5] 0.927 and 0.887 | [6] 0.974 and 0.906 | [7] 1.05 and 1.01 | [8] 0.949 and 0.879 | [9] 0.98 and 0.937 | [10] 0.977 and 0.917 | [11] 0.954 and 0.949 | [12] 0.954 and 0.864

CN(C)C(=O)Nc1ccc(Cl)cc1
inactive: [1] 0.985 | [2] 1.01 | [3] 0.97 | [4] 0.996 | [5] 1.02 | [6] 1.05 | [7] 1.03 | [8] 0.963 | [9] 0.938 | [10] 1 | [11] 0.979 | [12] 0.971

ClC1(Cl)C2(Cl)C3(Cl)C4(Cl)C(Cl)(Cl)C5(Cl)C3(Cl)C1(Cl)C5(Cl)C24Cl (stereo not drawn)
inactive: [1] 0.986 | [2] 1.03 | [3] 0.989 | [4] 0.98 | [5] 0.997 | [6] 0.939 | [7] 0.897 | [8] 0.982 | [9] 1.03 | [10] 0.966 | [11] 0.958 | [12] 0.922

Cc1cc(C(C#N)c2ccc(Cl)cc2)c(Cl)cc1NC(=O)c1cc(I)cc(I)c1O (stereo not drawn)
active: [1] 0.275 | [4] 0.072 | [5] 0.702 | [6] 0.0202 | [7] 0.0904 | [8] 0.017 | [9] 0.0201 | [10] 0.00673 | [11] 0.15 | [12] 0.0175
inactive: [2] 0.958 | [3] 0.953

CS(=O)(=O)c1ccc(C(=O)C2C(=O)CCCC2=O)c(Cl)c1COCC(F)(F)F
inactive: [1] 1.01 | [2] 1.01 | [3] 0.994 | [4] 1.04 | [5] 1.05 | [6] 0.917 | [7] 0.989 | [8] 1.14 | [9] 0.944 | [10] 1.01 | [11] 0.964 | [12] 0.974

CP(=O)(O)CC(=O)O
inactive: [1] 0.991 | [2] 0.984 | [3] 1 | [4] 1.07 | [5] 0.945 | [6] 1.02 | [7] 0.871 | [8] 0.978 | [9] 0.979 | [10] 0.982 | [11] 1.09 | [12] 0.998

CCNc1nc(Cl)nc(NCC)n1
inactive: [1] 1.01 | [2] 1.05 | [3] 1.03 | [4] 0.961 | [5] 0.977 | [6] 1.09 | [7] 1 | [8] 0.998 | [9] 1.01 | [10] 1.01 | [11] 0.968 | [12] 1.03

O=c1ccc(=O)[nH][nH]1
inactive: [1] 0.996 | [2] 0.973 | [3] 0.976 | [4] 1.06 | [5] 0.877 | [6] 0.957 | [7] 1.11 | [8] 1.08 | [9] 1.01 | [10] 0.99 | [11] 1.01 | [12] 0.965

O=C(O)C(Cl)Cl
inactive: [1] 0.959 | [2] 1.01 | [3] 0.966 | [4] 0.977 | [5] 1.04 | [6] 1.04 | [7] 1.05 | [8] 0.997 | [9] 0.998 | [10] 1.03 | [11] 1.02 | [12] 1.02

CS/C(C)=N/OC(=O)N(C)SN(C)C(=O)O/N=C(\C)SC
inactive: [1] 0.98 | [2] 1.02 | [3] 1.01 | [4] 1.17 | [5] 1.04 | [6] 1.05 | [7] 0.941 | [8] 1.04 | [9] 1.03 | [10] 1.03 | [11] 1.01 | [12] 0.955

O=NN(CCO)CCO
inactive: [1] 1.01 | [2] 0.994 | [3] 1 | [4] 0.977 | [5] 1.01 | [6] 0.976 | [7] 1.01 | [8] 1.13 | [9] 0.861 | [10] 1.04 | [11] 0.971 | [12] 0.986

CCCN(CCC)c1c([N+](=O)[O-])cc(C(C)C)cc1[N+](=O)[O-]
inactive: [1] 1.06 | [2] 1.02 | [3] 0.996 | [4] 1.02 | [5] 1 | [6] 0.941 | [7] 1.09 | [8] 0.989 | [9] 0.932 | [10] 0.984 | [11] 1.01 | [12] 0.99

Cc1cnc(C2=NC(C)(C(C)C)C(=O)N2)c(C(=O)O)c1 (stereo not drawn)
inactive: [1] 1 | [2] 0.999 | [3] 1.01 | [4] 0.985 | [5] 0.976 | [6] 1.04 | [7] 0.939 | [8] 0.953 | [9] 1.07 | [10] 1.02 | [11] 0.997 | [12] 1.03
